# Measured values: PubChem BioAssay AID504850 (National Center for Advancing Translational Sciences (NCATS), 2011)
# The whole screen tested about 2,300 compounds, of which about 1,200 (52%) were called active. Another 34% or so got no clear call; they are omitted. Calls come from the whole dose curve; as a rule, active = well fitted inhibition curve with a large enough effect; inconclusive = small, poorly fitted or top-dose-only effect, or effect the other way; inactive = no such curve, though single readings can be large or run the other way. The set was probably picked from earlier hits. Some of the results follow.
# Assay: Confirmation screen for delayed death inhibitors of the malarial parasite plastid, 48 hour incubation; note: nearly all actives have a fitted effect of over 65% in size
# Details: P. falciparum-infected erythrocytes, luciferase growth; series mostly up to 28.7 µM
# Outline: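 Single-generation (48 h, 37 C) exposure of integrated firefly luciferase-reporter P. falciparum in red cells, 0.1% parasitemia at 2% hematocrit, Albumax-supplemented RPMI. Falling luciferase signal marks parasite growth inhibition.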
# Potency is the fitted concentration of half-maximal effect.
row,Compound,Potency
1,CN1CCN(C(=O)CCN2C(=O)/C(=C\c3ccc(Cl)cc3)SC2=S)CC1,inactive
2,COc1ccccc1-n1c(SCC(=O)Nc2cc(C)on2)nc2c([nH]c3ccccc32)c1=O,8.91 µM (active)
3,Cc1ccc(-c2nnc(SCC(=O)N/N=C/c3cccs3)n2-c2ccc(C)cc2)cc1,11.2 µM (active)
4,O=[N+]([O-])c1ccc(N2CCN(c3ccccc3)CC2)nc1,inactive
5,O=C(CSc1nc2ccccc2c(=O)n1Cc1ccc(C(=O)NC2CC2)cc1)NCc1ccco1,14.1 µM (active)
6,CC[C@@H](C(=O)[C@@H](C)[C@@H](O)[C@H](C)CCc1ccc(C)c(O)c1C(=O)O)[C@H]1O[C@](CC)([C@H]2CC[C@](O)(CC)[C@H](C)O2)C[C@@H]1C,0.708 µM (active)
7,COCCn1c(=O)[nH]c2cc(C(=O)NCc3ccccc3)ccc2c1=O,inactive
8,CCOc1cc(/C=C2\CN(CC)C/C(=C\c3ccc(O)c(OCC)c3)C2=O)ccc1O,3.98 µM (active)
9,CSC1=NC(C)(C)C=C(/C=C/c2ccc(Cl)cc2)N1,10 µM (active)
10,COc1ccc(C#Cc2ccc3c(=O)c4ccccc4n(C)c3c2)cc1,10 µM (active)
11,Cc1ccc(S(=O)(=O)N2CCN(C(=O)c3ccc(Br)o3)CC2)c(C)c1,10 µM (active)
12,Cc1cc(C)c(C(=O)/C=C/c2cccc3ccccc23)c(=O)[nH]1,8.91 µM (active)
13,CC(CN1CCC(n2nccc2NC(=O)c2ccccc2Cl)CC1)c1ccccc1 (centres undefined),15.8 µM (active)
14,CCn1c2ccccc2c2c3ncc4cccn4c3ccc21,14.1 µM (active)
15,COc1cc(/C=N/NC(=S)Nc2cccc(S(=O)(=O)N(C)C)c2)cc(OC)c1O,inactive
16,COc1ccc(CCNC(=O)C(=O)NCC2OCCN2S(=O)(=O)c2ccc3c(c2)OCCO3)cc1OC (centres undefined),11.2 µM (active)
17,COc1cccc(/C=C2\SC(=S)N(CCC(=O)N3CCCCC3CCO)C2=O)c1 (centres undefined),10 µM (active)
18,O=C(CCN1C(=O)c2ccccc2C1=O)C1=NN[C@@H]2C(=O)N(c3ccc(F)cc3)C(=O)[C@H]12,inactive
19,CCC1S/C(=N/N=C/c2ccco2)N(Cc2ccccc2)C1=O (centres undefined),14.1 µM (active)
20,O=C(COc1cc2oc(=O)c3c(c2cc1Cl)CCC3)NCC(O)c1ccccc1 (centres undefined),11.2 µM (active)
21,O=C(COC(=O)C1C2CC3OC(=O)C1C3C2)Nc1ccccc1 (centres undefined),inactive
22,COc1ccc(OC)c(NC(=O)c2nc(S(=O)(=O)Cc3ccccc3)ncc2Cl)c1,inactive
23,OC(c1cc(C(F)(F)F)nc2c(Cl)cc(Cl)cc12)C1CCCCN1 (centres undefined),0.0282 µM (active)
24,Cn1nc(C(F)(F)F)c(C(=O)Nc2ccc(F)cc2F)c1Sc1ccc(C(F)(F)F)cc1,12.6 µM (active)

row,Compound,Potency
1,Cc1cccc(C)c1NC(=O)CCCn1nc(C)c2c(C)n(-c3ccccc3)nc2c1=O,12.6 µM (active)
2,COC(=O)C1=CN(Cc2ccc(F)cc2)C=C(C(=O)OC)C1c1ccc(O)c(OC)c1,11.2 µM (active)
3,CCOC(=O)c1c(NC(=O)CSc2c[nH]c3ccccc23)sc2c1CCCC2,14.1 µM (active)
4,CC(NC(=O)c1cc2sccc2n1C)c1ccc2c(c1)OCCO2 (centres undefined),inactive
5,Cc1ccc(C)c(-c2nnc(OCC(=O)Nc3cc(C)on3)c3ccccc23)c1,14.1 µM (active)
6,Cc1ccnc(NCc2cccc3ccccc23)c1,12.6 µM (active)
7,CC(C)C[C@H](NC(=O)c1nc[nH]c1C(=O)N1CCN(C(=O)OC(C)(C)C)CC1)C(=O)OC(C)(C)C,11.2 µM (active)
8,O=C(NC1CCCCC1)N1CCN(c2ccc([N+](=O)[O-])cc2)CC1,11.2 µM (active)
9,Cc1ccc(S(=O)(=O)N2CCCCC2C)cc1[N+](=O)[O-] (centres undefined),inactive
10,Cc1cccc(C(=O)Nc2ccccc2SCC2CSc3nc4ccccc4c(=O)n32)c1 (centres undefined),11.2 µM (active)
11,Cc1cccc(Nc2nc3c(S(=O)(=O)c4ccccc4)nnn3c3ccccc23)c1C,4.47 µM (active)
12,O=C(CSc1nnc(COc2ccccc2)n1-c1ccccc1)c1cccs1,14.1 µM (active)
13,Cc1cc(OCCN2CCN(S(=O)(=O)c3ccccc3F)CC2)ccc1C(C)C,inactive
14,Cc1c(O)ccc(C(=O)CN2CCN(Cc3ccc4c(c3)OCO4)CC2)c1O,14.1 µM (active)
15,COc1ccc(-c2oc3ncn(Cc4ccco4)c(=N)c3c2-c2ccc(OC)cc2)cc1,7.94 µM (active)
16,O=[N+]([O-])c1c(Nc2ccccc2O)cc(Cl)c2nonc12,5.62 µM (active)
17,COc1ccc(NC(=O)c2cccc(NC(=O)c3ccccc3)c2)c(OC)c1,11.2 µM (active)
18,Cc1cc(=O)n2nc(N3CCC(C(=O)NCCc4ccc(Cl)cc4)CC3)sc2n1,12.6 µM (active)
19,CC(=O)c1c(C)cc(C)c(CSc2nc(C)cc(=O)[nH]2)c1C,inactive
20,CCCCN(CCCC)CC(O)c1cc(Cl)cc2c1-c1ccc(Cl)cc1/C2=C/c1ccc(Cl)cc1 (centres undefined),0.0562 µM (active)
21,COc1cc(/C=C2\CC(C(C)(C)C)C/C(=C\c3cc(OC)c(OC)c(OC)c3)C2=O)cc(OC)c1OC (centres undefined),5.01 µM (active)
22,COc1ccc(NC(=O)c2c(-c3c(Cl)cccc3Cl)noc2C)c(OC)c1,3.16 µM (active)
23,O=S(=O)(Nc1ccc(O)c(Sc2nc3ccccc3s2)c1)c1cccc2ccccc12,15.8 µM (active)
24,COc1cc(/C=C/C(=O)Nc2cccnc2)cc(OC)c1OC,14.1 µM (active)

row,Compound,Potency
1,CCc1nc(SCC(=O)N2c3ccccc3CC2C)c2c(C)c(C)sc2n1 (centres undefined),11.2 µM (active)
2,CC(C)(C(=O)N[C@H](CO)c1ccccc1)C(=O)N[C@H](CO)c1ccccc1,inactive
3,CC(NC(=O)Nc1ccc(Cl)cc1)c1ccc2c(c1)OCO2 (centres undefined),inactive
4,O=S1(=O)C=C(Sc2nnc(-c3ccccc3)o2)c2ccccc21,12.6 µM (active)
5,CCOc1ccccc1NC(=S)N1CCN(c2cccc(OC)c2)CC1,inactive
6,NC1=NC[C@H](Cc2ccc(O)cc2)N1CCc1cccc(F)c1,7.94 µM (active)
7,O=C1c2cc([N+](=O)[O-])cc3cc([N+](=O)[O-])cc(c23)C(=O)N1c1ccccn1,14.1 µM (active)
8,c1ccc(Cn2nnc3c(N4CCCCCC4)ncnc32)cc1,14.1 µM (active)
9,CCOC(=O)C1CCCCN1Cc1cccc(OCc2ccccc2)c1 (centres undefined),14.1 µM (active)
10,O=C1C(=O)c2ccccc2C(O)=C1C1CCC(c2ccc(Cl)cc2)CC1 (centres undefined),0.02 µM (active)
11,Nc1nonc1-n1nnc(C(=O)N/N=C/c2ccc(Cl)cc2)c1-c1ccc2c(c1)OCO2,0.0562 µM (active)
12,Cc1ccc(C(=O)C(C(=O)/C=C/c2ccccc2)=C2SCCCS2)cc1,14.1 µM (active)
13,CN(CCCN1CCOCC1)C(=O)c1ccc2nc(Cc3cccc(Cl)c3)oc2c1,14.1 µM (active)
14,Cc1ccsc1/C=N/NC(=O)c1nnn(-c2nonc2N)c1-c1ccc2c(c1)OCO2,1.26 µM (active)
15,CCn1nc(C)c(NC(=O)CC23CC4CC(CC(C4)C2)C3)c1C,inactive
16,COc1ccccc1N(Cc1ccccc1)S(=O)(=O)c1cccc(C(=O)Nc2ccccn2)c1,8.91 µM (active)
17,O=C(/C=C/c1cccnc1)c1ccc(O)cc1,15.8 µM (active)
18,CCN(CC(=O)Nc1ccc(S(=O)(=O)N2CCOCC2)cc1)Cc1ccccc1,12.6 µM (active)
19,CC(C)(C)c1ccc(C(O)CCCN2CCC(C(O)(c3ccccc3)c3ccccc3)CC2)cc1 (centres undefined),12.6 µM (active)
20,N#Cc1cc(S(=O)(=O)c2ccccc2)c(N)[nH]c1=O,inactive
21,Cc1cccc(C)c1Nc1c(-c2ccc(N3CCOCC3)cc2)nc2ncccn12,12.6 µM (active)
22,O=C(Nc1cccc(Br)c1)c1ccc2snnc2c1,inactive
23,COc1ccc(CCNS(=O)(=O)c2ccc(Br)s2)cc1,inactive
24,Cc1ccc(S(=O)(=O)Nc2cccc3cccnc23)c([N+](=O)[O-])c1,5.01 µM (active)

row,Compound,Potency
1,Cc1ccc(S(=O)(=O)N2CCC(C(=O)Nc3ccc(S(=O)(=O)N4CCCC4)cc3)CC2)cc1C,14.1 µM (active)
2,CCOc1ccc(CCNC(=O)COC(=O)c2ccc(C)s2)cc1OCC,10 µM (active)
3,S=C(Nc1ccccc1Cl)N(Cc1ccccc1)Cc1cccnc1,12.6 µM (active)
4,Cc1ccc(-c2cc(C(=O)N/N=C/c3ccoc3)c3ccccc3n2)cc1,12.6 µM (active)
5,CCOCCCn1c(C)nc2c(c1=O)c1nc3ccccc3nc1n2CCC1=CCCCC1,7.08 µM (active)
6,Cc1c(O)ccc2c(CN(C)Cc3ccccc3)cc(=O)oc12,14.1 µM (active)
7,COc1ccc(CCn2c(C(C)C)nc3c(c(=O)c4ccccc4n3C)c2=O)cc1,11.2 µM (active)
8,Cc1nn(-c2ccccc2)c(N2CCCC2)c1/C=N/NC(=O)c1ccccc1O,5.01 µM (active)
9,Cc1ccc(CN2CCC(CNS(=O)(=O)c3ccc(-c4ccc(=O)[nH]n4)s3)CC2)cc1,5.01 µM (active)
10,Cc1ccc2c(c1)cc(C(=O)NCc1ccccc1)n2C,inactive
11,CCCn1cc(S(=O)(=O)c2ccc(Cl)cc2)c(=O)c2cc(OC)ccc21,12.6 µM (active)
12,CN(C(=O)CN1C(=O)CCSc2ccc(S(=O)(=O)N3CCCC3)cc21)c1ccccc1,11.2 µM (active)
13,COc1cccc(CN(C(=O)c2ccccc2Br)C2CCS(=O)(=O)C2)c1 (centres undefined),15.8 µM (active)
14,CC(c1ccco1)N(C(=O)c1cc(Cl)cc(Cl)c1)c1ccccn1 (centres undefined),11.2 µM (active)
15,O=C(Cn1c(=O)c(=O)n(Cc2ccccc2)c2ccc(Cl)cc21)Nc1cccc(F)c1,15.8 µM (active)
16,COC(=O)C1=C(C)Nc2ncnn2C1c1ccccn1 (centres undefined),inactive
17,COc1ccc2[nH]cc(C(=O)CCl)c2c1,12.6 µM (active)
18,COc1cccc([C@@H]2Oc3ccc(OC)cc3C(=O)[C@H]2O)c1,7.94 µM (active)
19,O=C(c1ccccc1)N1CCCC(c2ccc(Cl)cc2)=N1,15.8 µM (active)
20,O=C1NC(NS(=O)(=O)c2ccc(Cl)cc2)(C(F)(F)F)C(=O)N1Cc1cccnc1 (centres undefined),inactive
21,CCOC(=O)CSc1nnc(NC(=O)c2cccc([N+](=O)[O-])c2)s1,12.6 µM (active)
22,O=C(CCCN1C(=O)/C(=C\c2ccco2)SC1=S)Nc1ccc2ccccc2c1,inactive
